High-throughput results from PubChem.
TcdB inh: TcdB glycohydrolase inhibition. P18177. TcdB glycohydrolase enzymatic assay, plate reader. inhibition, % at 9.99 µM. 0.24% of 350,000 active; in the data active = inhibition above about 10%
BoNT A protease: inhibitors of Botulinum neurotoxin A light chain protease. AID 588499. multiplex microsphere protease substrate cleavage, flow cytometry. 0.17% of 360,000 active. inhibition, % at 10 µM; also: plate controls were buffer without enzyme for full effect and enzyme alone for no effect
BoNT F protease: blocks Botulinum neurotoxin F light chain protease; inhibition, % at 10 µM; 0.22% of 360,000 active; Multiplex microsphere protease cleavage assay, flow cytometry; AID 588497; in the data active = inhibition above about 35%, passing the limit was not always enough; inconclusive = no clear call, values can overlap the other calls; also: plate controls were buffer without enzyme for full effect and enzyme alone for no effect
Anthrax LF prot: blocks Bacillus anthracis lethal factor protease. 0.12% of 360,000 active. P15917. multiplex microsphere protease cleavage assay, LF. AID 588501. inhibition, % at 10 µM; also: plate controls were buffer without enzyme for full effect and enzyme alone for no effect
Bead autofluor: compound fluorescence in toxin protease inhibitor counterscreen; compound autofluorescence counterscreen, microsphere flow cytometry; active compounds read high; fluorescence intensity (test concentration not listed); 3.1% of 360,000 active; AID 624483; in the data active = fluorescence intensity above about 16000; inconclusive = no clear call, values can overlap the other calls
* marks the source's active call; other numbers are inactive results; ? = inconclusive; · = no result shown. The sample as a whole holds a higher share of hits than the screen did. Rule as the data show it, unless noted: active = inhibition above about 30%; inconclusive = no clear call, values can overlap the other calls; inactive = below that.

SMILES	TcdB inh	BoNT A protease	BoNT F protease	Anthrax LF prot	Bead autofluor
CN1C(=O)C2(Nc3ccccc3-c3nc4ccccc4n32)c2ccccc21 (stereo unspecified)	·	-2	-2	-5	23406*
C[C@H](CO)N1C[C@H](C)[C@H](CN(C)C(=O)Nc2ccc(C(F)(F)F)cc2)Oc2ccc(NC(=O)Cn3cnnn3)cc2C1=O	-8	·	·	·	·
COc1ccccc1CNC(=O)c1ccc(-c2ccccc2)cc1	1	0	-6	2	2499
Cc1cccc(NC(=O)C[C@H]2CC[C@H]3[C@@H](COc4ccc(NC(=O)C5CCC5)cc4C(=O)N3C)O2)c1	-1	·	·	·	·
COc1ccccc1N(Cc1cc(=O)[nH]c2ccccc12)C(=O)c1ccccc1	2	-1	6	2	4743
CC1=NN(c2ccccc2)C(=O)/C1=C\C=C\c1ccccc1	1	·	·	·	·
CCOc1ccc(S(=O)(=O)N(CC)CC)cc1N	1	1	-4	4	3196
O=C(Nc1ccc(F)cc1)N[C@H]1CC[C@H](CC(=O)N2CCOCC2)O[C@H]1CO	1	·	·	·	·
NC(=O)C1CCN(Cc2nc3ccccc3c(=O)[nH]2)CC1	·	0	-1	1	23828*
CC(C)CCNC(=O)CSc1nc2ccsc2c(=O)n1NC(=O)c1ccccc1	·	1	2	-3	21825*
CCOC(=O)c1oc2ccccc2c1NC(=O)c1cccc(OC)c1OC	·	2	1	-2	18642*
FC(F)(F)c1cc(Oc2ccccc2Cl)nc(-c2ccccn2)n1	·	2	0	-1	21573*
C[C@@H]1CN([C@@H](C)CO)C(=O)c2cc(NS(=O)(=O)c3cccs3)ccc2O[C@H]1CN(C)C(=O)Nc1ccc(F)cc1	1	·	·	·	·
CC(=O)NC(=O)NC1CSCC1OC(C)=O (stereo unspecified)	·	?	-4	-2	23409*
CN(C)C(Cc1ccccc1)C(=O)c1ccc(-c2ccccc2)cc1 (stereo unspecified)	0	?	-6	-2	16369*
CCCN(c1ccc(OCC)cc1)S(=O)(=O)c1ccc2c(c1)CCN2C(=O)CCC(=O)O	·	-2	0	1	9170
CC(C(=O)N1CCC(C(N)=O)CC1)N(c1ccc(Oc2ccccc2)cc1)S(C)(=O)=O (stereo unspecified)	·	1	1	0	20200*
Cc1ccccc1NC(=O)CSc1nc(N2CCCCC2)nc(N2CCCCC2)n1	·	?	-4	-3	22832*
O=C(NCc1ccncc1)Nc1ccc2c(c1)OCO2	-1	-2	-2	-2	2196
Cc1cccc(-c2nc(CS(=O)CC(=O)NC3CCCCC3)c(C)o2)c1 (stereo unspecified)	-2	0	-1	1	5183
CNC(=O)N(O)C1N(/N=C/c2ccc(SC)cc2)C(=S)SC1(C)C (stereo unspecified)	10*	2	0	8	3288
CC1Oc2ccccc2N(CC(=O)N2CCCC2)C1=O (stereo unspecified)	1	0	20	3	3779
O=C(O)CCCCCNC(=O)CCn1nnc2ccccc2c1=O	·	?	6	-2	21187*
O=C(c1csc2ccccc12)N1CCCCCC1	·	-2	-2	2	20758*
O=c1c2ccccc2sn1-c1ccc(S(=O)(=O)N2CCCCC2)cc1	·	17	-6	-6	6856
SMILES	TcdB inh	BoNT A protease	BoNT F protease	Anthrax LF prot	Bead autofluor
CSc1ccccc1NC(=O)Nc1cccc(Cl)c1	-1	0	0	-2	23180*
O=C(C[C@@H]1C[C@@H]2c3cc(NC(=O)c4cccnc4)ccc3O[C@@H]2[C@@H](CO)O1)NCCN1CCCCC1	-2	·	·	·	·
Cc1ccc(Nc2nc3c([nH]2)c(=O)n(C)c(=O)n3C)cc1	·	-2	-5	-2	20196*
CC(C)(C)NC(=O)c1ccc2nccnc2c1	·	-2	-2	-1	16956*
CCOC(=O)C1=C(CC)OC(N)=C(C#N)C1c1cc(OC)ccc1OC (stereo unspecified)	·	?	-8	0	21578*
C[C@@H]1CN([C@@H](C)CO)C(=O)c2cccc(NC(=O)Nc3ccc(F)cc3)c2O[C@H]1CN(C)S(=O)(=O)c1cccs1	1	·	·	·	·
CCc1nc2cc(Cl)c(Cl)cc2[nH]1	·	?	1	-1	23720*
COc1nc(N(C#N)CC(N)=O)nc(N2CCCC2)n1	·	-2	-3	2	20491*
CC1CCCCN1C(=O)COC(=O)CSc1ccc(C(N)=O)cc1[N+](=O)[O-] (stereo unspecified)	-2	2	-6	-1	5604
Cc1c(C(=O)c2ccc(F)cc2)c2ccccn2c1CCc1ccccn1	-2	1	-26	-6	4619
Cc1cccc(N=Nc2c(N)n[nH]c2-c2ccc(Cl)cc2)c1	·	1	-2	-6	20404*
Cc1ccc(-n2nc3c(N4CCC(C(=O)NCc5ccccc5C)CC4)nnc(C)c3c2C)cc1	·	-4	10	1	16178*
CO[C@@H]1CN(C)C(=O)c2ccc(NC(C)=O)cc2OC[C@H](C)N(CC2CCCCC2)C[C@H]1C	0	·	·	·	·
Cc1cc(C)c2cc(CN(CCCO)S(=O)(=O)c3ccccc3F)c(=O)[nH]c2c1	0	-2	12	-5	3526
COc1ccc(NC(=O)C2CCCNC2=O)cc1 (stereo unspecified)	2	-4	14	0	3948
COc1ccc(-c2cc(C(=O)Nc3cccc(Cl)c3)no2)cc1	1	2	2	-3	3096
CCC1Oc2ccc(C)cc2N(CC(=O)NCC2COc3ccccc3O2)C1=O (stereo unspecified)	1	0	-1	-4	5972
COc1ccccc1CNC(=O)C1CSC2(C)CCC(=O)N12 (stereo unspecified)	-1	1	7	-2	4033
COC(=O)C1=C(C)n2nnnc2NC1c1cc2ccccc2o1 (stereo unspecified)	·	?	9	-7	17991*
CCCCOC(=O)Nc1ccc2c(C)cc(=O)oc2c1	·	-1	-2	6	10206
CC(=O)c1ccc(S(=O)(=O)N2CCN(S(=O)(=O)c3ccccc3C(F)(F)F)CC2)cc1	-1	-3	-18	-9	3903
O=C(O)C[C@H]1C[C@@H]2c3cc(NC(=O)c4ccc5c(c4)OCO5)ccc3O[C@@H]2[C@H](CO)O1	1	·	·	·	·
COc1cc(C(=O)NC2CCN(Cc3nnnn3Cc3cccs3)CC2)cc(OC)c1OC	·	1	1	-8	22671*
CC1CC(=O)N(CC(=O)Nc2ccc3c(c2)OCO3)c2ccccc2S1 (stereo unspecified)	·	-4	-6	-5	17388*
O=S(=O)(NCc1ccc2c(c1)OCO2)c1ccc2oc3ccccc3c2c1	·	0	2	-1	16406*
SMILES	TcdB inh	BoNT A protease	BoNT F protease	Anthrax LF prot	Bead autofluor
S=c1[nH]ncn1/N=C/c1cccc(Oc2ccccc2)c1	·	2	8	0	4208
Cc1ccc(N/C(SCc2ccccc2C)=C(/C#N)C(=O)NCc2ccco2)cc1C	·	-1	-2	-7	22786*
CCOC(=O)c1cnn(-c2cccc(Cl)c2)c1N	·	-2	-4	-3	16767*
COc1cc(C(=O)NCCc2ccc3c(c2)OCCO3)ccc1OCC(=O)N1CCOCC1	·	13	14	-12	16542*
C[C@@H]1CCCCO[C@H](CN(C)S(C)(=O)=O)[C@@H](C)CN([C@@H](C)CO)C(=O)c2cc(NS(=O)(=O)c3ccccc3)ccc2O1	2	·	·	·	·
CC1=CCC(C(=O)O)C(C(=O)NC2CCCCC2)C1 (stereo unspecified)	1	-2	-1	-4	6105
